Test systems include DDR1; DDR2; DMPK; DYRK1A; DYRK1B; DYRK2; EGFR; EIF2AK1; EPHA1; EPHA2; EPHA3; EPHA4; EPHA5; EPHA6.
Common to all, as to conditions: concentration: 1 μM,replicates: in singlicate; n = 1
The subject of the next assay is T1, DCAMKL2.
T1 construct: gene DCLK2

The next assay deals with T2, DCAMKL3.
T2 construct: gene DCLK3

The next assay relates to T3, DLK.
T3 construct: gene MAP3K12

The test system of a further assay is T4, DMPK2.
T4 construct: gene CDC42BPG

Another assay has as its system T5, DRAK1.
T5 construct: gene STK17A

In another assay the test system is T6, DRAK2.
T6 construct: gene STK17B
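Note: KINOMEscan kinase panel screen.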

Regarding `Cc1nnc(-c2ccc3occ(-c4ccc(S(C)=O)cc4)c3n2)o1` (stereo not shown), the “%Inh” value was determined as 0% in the assay with DCAMKL2; 0% in the assay with DCAMKL3; 0% with DDR1; 1% in the assay with DDR2; 0% in the assay with DLK; 0% in the assay with DMPK2. In addition, the “%Inh” value in the assay with DMPK, with DRAK1, in the assay with DRAK2, with DYRK1A, with DYRK1B and in the assay on DYRK2 was 0% each time. Further, the “%Inh” value with EGFR stood at 0%; in the assay with EIF2AK1, 0%; in the assay on EPHA1, 0%; with EPHA2, 3%; in the assay on EPHA3, 4%; in the assay with EPHA4, 23%. In addition, the “%Inh” value with EPHA5 was 1%; in the assay on EPHA6, 17%.
Consider `C[C@@H](Oc1cc(-n2cnc3ccc(-c4ccncc4)cc32)sc1C(N)=O)c1ccccc1Cl` [GSK483724], for which the “%Inh” value in the assay with DCAMKL2 is 18%; in the assay on DCAMKL3, 0%; in the assay on DDR1 it was 37%; in the assay with DDR2, 8%; in the assay with DLK it was 17%; with DMPK2, 2%. Moreover, the “%Inh” value in the assay on DMPK is 47%; in the assay with DRAK1 it was 81%; with DRAK2, 0%; in the assay on DYRK1A, 82%; with DYRK1B it was 91.5%; with DYRK2 it was 48%. Further, the “%Inh” value in the assay with EGFR was determined as 36%; with EIF2AK1, 4%; with EPHA1 it was 17%; in the assay with EPHA2, 19%; in the assay with EPHA3, 0%; in the assay with EPHA4 it was 2%. The “%Inh” value in the assay with EPHA5 is recorded as 0%; in the assay with EPHA6 it was 16%.
For the molecule `Cl.c1ccc(Oc2ccc(Nc3ccnc4cc(-c5ccc(CN6CCNCC6)o5)ccc34)cc2)nc1` [GW567142], the “%Inh” value in the assay on DCAMKL2 is 0%; with DCAMKL3, 36%; with DDR1, 70%; in the assay on DDR2, 27%; in the assay with DLK, 41%; with DMPK2, 0%. Moreover, the “%Inh” value in the assay on DMPK is 0%; in the assay with DRAK1, 9%; with DRAK2, 0%; in the assay with DYRK1A, 1%; with DYRK1B it was 0%; in the assay on DYRK2, 33%. Moreover, the “%Inh” value with EGFR amounted to 97.7%; with EIF2AK1, 0%; in the assay with EPHA1 it was 77%; in the assay with EPHA2 it was 0%; with EPHA3 it was 16%; in the assay on EPHA4 it was 0%. Further, the “%Inh” value with EPHA5 and in the assay on EPHA6 was 0% each time.
On to `CSc1nccc(-c2c(-c3ccc(F)cc3)ncn2CCCN2CCOCC2)n1.Cl` [SB-217146], for which the “%Inh” value in the assay on DCAMKL2 was 0%; in the assay on DCAMKL3, 0%; in the assay with DDR1 it was 0%; in the assay with DDR2 it was 33%; in the assay on DLK, 0%; with DMPK2, 0%. The “%Inh” value in the assay with DMPK came to 0%; with DRAK1 it was 0%; with DRAK2, 0%; in the assay with DYRK1A, 0%; with DYRK1B, 12%; in the assay with DYRK2 it was 12%. In addition, the “%Inh” value turned out to be 0% in the assay with EGFR; 0% with EIF2AK1; 0% with EPHA1; 0% with EPHA2; 0% in the assay on EPHA3; 7% with EPHA4. Besides, the “%Inh” value with EPHA5 and in the assay on EPHA6 was 0% throughout.
With `CN1CCN(CCCNc2nccc(-c3c(-c4ccc(F)cc4)nn4cc(C(N)=O)ccc34)n2)CC1` [GW622475], the “%Inh” value in the assay on DCAMKL2 is listed as 0%; in the assay with DCAMKL3 it was 7%; in the assay on DDR1 it was 100%; with DDR2, 82%; with DLK it was 0%; with DMPK2, 44%. Moreover, the “%Inh” value amounted to 0% with DMPK; 0% in the assay with DRAK1; 17% in the assay on DRAK2; 20% in the assay on DYRK1A; 100% in the assay on DYRK1B; 19% in the assay on DYRK2. Also, the “%Inh” value in the assay with EGFR was 38%; in the assay on EIF2AK1 it was 8%; in the assay with EPHA1 it was 51%; with EPHA2 it was 28%; with EPHA3, 31%; in the assay on EPHA4 it was 0%. In addition, the “%Inh” value in the assay with EPHA5 amounted to 0%; with EPHA6 it was 21%.
As for `CS(=O)c1ccc(-c2coc3ccc(-c4n[nH]c(=O)o4)cc23)cc1` (stereo not shown), the “%Inh” value was 0% in the assay with DCAMKL2; 0% in the assay with DCAMKL3; 0% in the assay with DDR1; 15% with DDR2; 0% with DLK; 0% with DMPK2. The “%Inh” value was found to be 29% in the assay with DMPK; 61% in the assay on DRAK1; 100% in the assay with DRAK2; 66% in the assay with DYRK1A; 68% in the assay with DYRK1B; 10% in the assay with DYRK2. In addition, the “%Inh” value was found to be 0% in the assay on EGFR; 3% in the assay on EIF2AK1; 0% in the assay with EPHA1; 0% with EPHA2; 0% in the assay on EPHA3; 0% in the assay on EPHA4. For the same molecule, the “%Inh” value with EPHA5 and in the assay on EPHA6 was 0% each time.
Take `O=C(Nc1cccc(C(F)(F)F)c1)c1cccc(Oc2ccc3nccn3n2)c1`: the “%Inh” value was 6% in the assay with DCAMKL2; 9% with DCAMKL3; 97.1% in the assay with DDR1; 95.9% with DDR2; 0% with DLK; 1% in the assay with DMPK2. Besides, the “%Inh” value is 13% in the assay on DMPK; 0% in the assay with DRAK1; 0% in the assay with DRAK2; 5% in the assay with DYRK1A; 14% in the assay with DYRK1B; 6% in the assay on DYRK2. Moreover, the “%Inh” value in the assay with EGFR was determined as 13%; in the assay on EIF2AK1, 0%; in the assay on EPHA1, 7%; with EPHA2, 42%; in the assay with EPHA3 it was 11%; with EPHA4 it was 17%. For the same molecule, the entries for the “%Inh” value in the assay on EPHA5 and with EPHA6 were 11% and 10%, respectively.
As for `Nc1nccc(-c2ccc3c(N)n[nH]c3c2)n1` [GSK1034945], the “%Inh” value with DCAMKL2 is 0%; in the assay on DCAMKL3, 36%; with DDR1, 0%; in the assay with DDR2, 0%; in the assay on DLK, 1%; with DMPK2, 2%. For the same molecule, the “%Inh” value with DMPK came out at 0%; with DRAK1 it was 98.1%; with DRAK2, 89%; with DYRK1A, 99.6%; with DYRK1B, 75%; in the assay on DYRK2, 93.1%. Further, the “%Inh” value stood at 24% in the assay on EGFR; 4% in the assay on EIF2AK1; 11% in the assay on EPHA1; 0% in the assay on EPHA2; 0% with EPHA3; 0% with EPHA4. Moreover, the “%Inh” value in the assay on EPHA5 and with EPHA6 was 0% each time.
For the molecule `CNC(=O)c1ccccc1Nc1nc(Nc2cccc(CS(C)(=O)=O)c2)ncc1C.O=CO` [GSK1520489], the “%Inh” value in the assay with DCAMKL2 worked out at 15%; with DCAMKL3, 0%; with DDR1 it was 99.9%; in the assay on DDR2, 95.9%; in the assay with DLK, 96.6%; in the assay with DMPK2 it was 0%. Besides, the “%Inh” value in the assay on DMPK is reported as 0%; with DRAK1, 91.6%; with DRAK2, 5%; with DYRK1A, 95.6%; in the assay with DYRK1B, 83%; in the assay on DYRK2, 97%. Further, the “%Inh” value in the assay with EGFR came out at 99%; with EIF2AK1 it was 0%; in the assay with EPHA1, 99.6%; in the assay with EPHA2, 99.1%; with EPHA3, 91.8%; with EPHA4, 88%. Further, the results for the “%Inh” value in the assay with EPHA5 and in the assay with EPHA6 were 93% and 90%, respectively.
As for `NC(=O)Nc1sc(-c2ccc(F)cc2)cc1C(N)=O` [GW789449], the “%Inh” value with DCAMKL2 is 0%; with DCAMKL3 it was 0%; with DDR1, 11%; in the assay with DDR2, 39%; with DLK, 38%; in the assay with DMPK2 it was 0%. Also, the “%Inh” value was 0% with DMPK; 43% in the assay on DRAK1; 70% in the assay on DRAK2; 23% with DYRK1A; 52% with DYRK1B; 25% in the assay with DYRK2. Besides, the “%Inh” value in the assay on EGFR was 23%; in the assay with EIF2AK1, 0%; in the assay on EPHA1, 60%; with EPHA2, 25%; in the assay on EPHA3, 0%; in the assay with EPHA4, 14%. In addition, the “%Inh” value in the assay with EPHA5 was 7%; with EPHA6 it was 11%.
Consider `Cl.Nc1n[nH]c2cc(-c3ccccn3)ccc12` [GSK2189892], for which the “%Inh” value worked out at 0% with DCAMKL2; 0% in the assay with DCAMKL3; 16% with DDR1; 0% in the assay on DDR2; 4% with DLK; 0% in the assay with DMPK2. Further, the “%Inh” value with DMPK is 0%; with DRAK1, 37%; in the assay on DRAK2, 0%; in the assay on DYRK1A, 10%; in the assay with DYRK1B, 10%; in the assay with DYRK2 it was 22%. In addition, the “%Inh” value is 38% in the assay on EGFR; 0% with EIF2AK1; 7% in the assay on EPHA1; 23% in the assay with EPHA2; 0% with EPHA3; 1% with EPHA4. The “%Inh” value with EPHA5 and in the assay on EPHA6 was 0% each time.
With `COC(=O)Nc1nc2cc(Oc3ccc(NC(=O)Nc4cc(C(F)(F)F)ccc4Cl)cc3)ccc2[nH]1.Cl` [GW697465], the “%Inh” value is on record as 11% in the assay with DCAMKL2; 31% in the assay on DCAMKL3; 100% in the assay with DDR1; 98.3% in the assay with DDR2; 60% in the assay on DLK; 0% with DMPK2. In addition, the “%Inh” value with DMPK is listed as 0%; in the assay with DRAK1, 2%; in the assay with DRAK2, 0%; with DYRK1A, 0%; with DYRK1B, 0%; in the assay with DYRK2, 0%. For the same molecule, the “%Inh” value with EGFR is 42%; in the assay with EIF2AK1, 0%; with EPHA1 it was 91%; in the assay with EPHA2 it was 96.2%; in the assay with EPHA3, 43%; in the assay on EPHA4, 92%. Moreover, the “%Inh” value is 37% in the assay with EPHA5 and 93.7% with EPHA6.
For the molecule `CCCC(=O)Nc1n[nH]c2ncccc12` [SB-601436], the “%Inh” value in the assay on DCAMKL2, in the assay with DCAMKL3, in the assay with DDR1, with DDR2, in the assay on DLK and in the assay on DMPK2 was 0% each time. Also, the “%Inh” value in the assay on DMPK turned out to be 0%; with DRAK1, 2%; in the assay on DRAK2 it was 0%; with DYRK1A, 0%; in the assay with DYRK1B it was 0%; in the assay on DYRK2, 2%. Further, the “%Inh” value in the assay with EGFR was 11%; in the assay on EIF2AK1 it was 0%; with EPHA1, 8%; in the assay with EPHA2, 0%; in the assay on EPHA3, 0%; in the assay on EPHA4, 14%. Besides, the “%Inh” value in the assay on EPHA5 came to 0%; in the assay on EPHA6, 25%.
As to `CN(c1ccccc1CNc1nc(Nc2ccc3c(c2)CC(=O)N3)ncc1C(F)(F)F)S(C)(=O)=O`, the “%Inh” value was 0% in the assay on DCAMKL2; 94.8% in the assay on DCAMKL3; 12% in the assay with DDR1; 0% in the assay on DDR2; 19% in the assay on DLK; 0% in the assay on DMPK2. Also, the “%Inh” value was determined as 25% in the assay with DMPK; 96.5% with DRAK1; 98.4% with DRAK2; 28% in the assay with DYRK1A; 30% in the assay with DYRK1B; 1% in the assay on DYRK2. Besides, the “%Inh” value with EGFR is given as 0%; in the assay with EIF2AK1 it was 0%; with EPHA1, 12%; with EPHA2, 4%; in the assay with EPHA3, 0%; in the assay with EPHA4, 2%. In addition, the “%Inh” value was found to be 6% in the assay on EPHA5 and 34% with EPHA6.

The record behind these values is article PMC5540273 (PLoS ONE, 2017).
